Compounds without any hit were thinned out: in the full panel of roughly 83,000, 20% have a hit.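 Treatment: one concentration, 48 hours, 96-well format. Scoring: percent growth, with anything below 10 considered active.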 The source made the active and inactive calls.

The test system of the assay is ACHN renal. Briefly: NCI-60 one-dose screen, 48 h (100 = growth as untreated, 0 = no growth, -100 = all killed). Conditions: 10 µM. Here is the method:
Growth inhibition of the ACHN human tumor cell line is measured as a screen for anti-cancer activity. Cells are grown in 96 well plates and exposed to the test compound for 48 hours. Compounds are tested at a single concentration, which is 10^-5 M for most compounds. The reported endpoint is percent growth (GI% or GIPRCNT), where numbers from 0 - 100% represent growth inhibition, and numbers from -100% - 0 represent cell death. For example, a value of 40 represents 60% growth inhibition. A value of 0 means no net growth occurred over the course of the experiment. A value of -40 indicates 40% of cells at the beginning of the experiment died by the end of the experiment. A value of -100 means all cells are dead at the end of the experiment.
NCI-60 Human Tumor Cell Lines Screen was performed using the standard one-dose NCI protocol, which is described in more detail at https://dtp.cancer.gov/discovery_development/nci-60/default.htm.
Compounds with GIPRCNT values below 10 were considered active. Activity score was based on GIPRCNT using the following formula: […]
Score is 0 for GIPRCNT values of 100 or above, 50 for GIPRCNT values of 0, and 100 for GIPRCNT values of -100.
Regarding `CSc1nc(=O)n(Cc2ccc(F)cc2)c(=O)n1Cc1ccc(C)cc1`, the growth was 101% (inactive).
Under `CCCCCCCC(C)NCCO` (stereo not given) stands 117% (inactive).
The value for `c1ccc(C(NC2CC3CCC2C3)c2ccccc2)cc1` (stereo not given) was 98.9% (inactive); that for `CC(=O)OCc1cc(-c2nc3ccccc3[nH]c2=O)nn1-c1ccc(Cl)cc1` was 102% (inactive).
Under `O=C(N/N=C/c1ccccc1)C(Oc1ccccc1)c1ccccc1` (stereo not given) stands 93.1% (inactive); under `COc1ccccc1CNCCCN1C(=O)c2ccc3c4c(ccc(c24)C1=O)C(=O)N(CCCN)C3=O`, 2.62% (active); under `Cc1cccc(Cl)c1NC(=O)c1ccc2nc(NC(=O)NC3CCN(C)CC3)sc2c1`, 102% (inactive).
In the case of `Cc1ccc(C(=O)N2C/C(=C/c3ccc(F)cc3)C(=O)/C(=C/c3ccc(F)cc3)C2)cc1`, the growth is 103% (inactive).
Take `CCCCCCCCCCCCCCCCN(C(C)c1ccccc1)S(=O)(=O)c1ccc(OC)c(N)c1` (stereo not given): the growth was 106% (inactive).
Under `Nc1nc(N)c2c(ccc3nccc32)[nH]1` stands 42.7% (inactive); under `O=[N+]([O-])c1cccc(N=Cc2ccc3c(c2)OCO3)c1`, 122% (inactive); under `O=C(C[P+](c1ccccc1)(c1ccccc1)c1ccccc1)C[P+](c1ccccc1)(c1ccccc1)c1ccccc1`, -99.4% (active).
On to `O=C1/C(=C\c2ccc(F)cc2)CN(C(=O)c2ccccc2)C/C1=C\c1ccc(F)cc1`, for which the growth was 24.3% (inactive).
The value for `O=C1c2ccc3c4c(ccc(c24)C(=O)N1CCNCc1ccccc1)C(=O)N(CCNCc1ccccc1)C3=O` was 85.4% (inactive).
As to `O=C(Nc1ccc(Cl)cc1)N1NC(c2ccc(Cl)cc2)C=C1c1ccccc1` (stereo not given), the growth is 116% (inactive).
Under `O=[N+]([O-])c1cccc(-c2ncc(-c3ccc(Cl)cc3Cl)[nH]2)c1` stands -2.82% (active); under `CCOC(=O)CNC(=O)CCCCSc1ncnc2nc[nH]c12`, 104% (inactive); under `COc1ccc2c(c1)sc1nc(-c3ccccc3)c(-c3cccnc3)n12`, 97.7% (inactive).
As to `CCN(CC)CCCC(C)Nc1nc(-c2ccc(OC)cc2)nc2cc(Cl)ccc12` (stereo not given), the growth is 37% (inactive).
The value for `CC(=O)c1cc(Cl)ccc1O` was 99.8% (inactive); that for `COc1ccc2c(c1)O/C(=C\c1ccc([N+](=O)[O-])o1)C2=O` was 6.05% (active).
Take `O=[N+]([O-])c1ccc(N/N=C/c2cccc3ccccc23)nc1`: the growth was 91.8% (inactive).
On to `Cc1ccc(C(=O)Nc2cccc(F)c2)cc1NC(=O)C1(c2ncnc3[nH]ccc23)CC1`, for which the growth was 98.8% (inactive).
Under `COc1ccc2c(c1)N(CCO)C1=C(C(=O)OC1)C2c1ccccc1` (stereo not given) stands 48.6% (inactive); under `N#CCCN1C/C(=C/c2ccc(Br)cc2)C(=O)/C(=C/c2ccc(Br)cc2)C1`, -53.5% (active).
The value for `O=C1N=NC2=C1c1c3ccccc3c(O)n1CC2` was 99.9% (inactive).
The value for `Clc1cccc(-c2nc(-c3cccs3)no2)c1` was 96.3% (inactive); that for `CCCCCCN(CCCCCC)CC(O)c1ccc2c3c(cccc13)CC2` (stereo not given) was 53.8% (inactive); that for `CN(C)N=Nc1nn(C(=O)Nc2ccc(Cc3ccccc3)cc2)c2ccccc12` was 34.3% (inactive).
Take `Cc1cc(C)c(CCc2cc(C)c(C)cc2C)cc1C`: the growth is 112% (inactive).
With `CC(C)=NNc1ncnc2c1ncn2C1OC(CO)C(O)C1O` (stereo not given), the growth was 12.3% (inactive).
Under `COc1ccc(-c2nn(-c3cccc(NC(=O)c4cc(C(F)(F)F)cc(C(F)(F)F)c4)c3)cc2-c2ccncc2)cc1Cl` stands 66.2% (inactive).
Take `N#Cc1ncc(Br)c(NC2CCCCCC2)n1`: the growth is 100% (inactive).
Under `COc1ccc(OC)c(/C=C/c2nnc(Nc3ccc(Cl)cc3)o2)c1` stands 32.6% (inactive); under `COc1ccc(-c2cc(/C=C3\C(=O)Nc4ccc(Cl)cc43)[nH]n2)cc1OC`, 79.4% (inactive).
In the case of `CC1(O)CCC2CC3OC3(C)CCC3OC3(C)CCC1C2(C)C` (stereo not given), the growth was 102% (inactive).
The value for `COc1ccc(/C=C/C(C)=N/OCC(=O)O)cc1` was 106% (inactive).
The value for `COc1cc(/C=N/NC(=O)c2ccccc2Nc2cccc(C(F)(F)F)c2)cc(OC)c1OC` was 2.47% (active); that for `c1ccc(CNc2ncnc3scc(-c4cccs4)c23)nc1` was 54.7% (inactive); that for `CCN(CC)CCOc1nc2ccccc2c2c1-c1ccc(OC)cc1C2=O` was -6.81% (active).

The values are drawn from PubChem BioAssay (NCI).
